Screening results: PubChem, several laboratories
iPSC survival up: enhancers of single-cell hiPSC survival, primary screen, ATPlite luminescence | 100% = ROCK inhibitor wells, 0% = DMSO | survival enhancement, % at 20 µM | actives 0.044% (n = 360,000); in the data active = survival enhancement above about 18%;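 also: cells exposed to compounds for 16 hours before the ATP read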
HDAC3 inhib: HDAC3 deacetylase inhibitors, primary screen, biochemical, fluorescence, cell-free homogeneous | Histone deacetylase 3 (Homo sapiens), O15379 | recombinant HDAC3, fluorogenic peptide/trypsin coupled | inhibition, % at 8.3 µM | actives 0.15% (n = 320,000); in the data active = inhibition above about 26%, passing the limit was not always enough
DAGLB inhibitor: DAGLB lipase inhibitors, primary screen, biochemical, fluorescence, HTS. Diacylglycerol lipase-beta (Homo sapiens), Q8NCG7. HEK293T DAGLB membrane lysate, EnzChek fluorogenic substrate. inhibition, % at 5.17 µM. actives 0.059% (n = 340,000). AID 504411, 2011; in the data active = inhibition above about 34%
Target sequence (Q8NCG7 whole entry, looked up): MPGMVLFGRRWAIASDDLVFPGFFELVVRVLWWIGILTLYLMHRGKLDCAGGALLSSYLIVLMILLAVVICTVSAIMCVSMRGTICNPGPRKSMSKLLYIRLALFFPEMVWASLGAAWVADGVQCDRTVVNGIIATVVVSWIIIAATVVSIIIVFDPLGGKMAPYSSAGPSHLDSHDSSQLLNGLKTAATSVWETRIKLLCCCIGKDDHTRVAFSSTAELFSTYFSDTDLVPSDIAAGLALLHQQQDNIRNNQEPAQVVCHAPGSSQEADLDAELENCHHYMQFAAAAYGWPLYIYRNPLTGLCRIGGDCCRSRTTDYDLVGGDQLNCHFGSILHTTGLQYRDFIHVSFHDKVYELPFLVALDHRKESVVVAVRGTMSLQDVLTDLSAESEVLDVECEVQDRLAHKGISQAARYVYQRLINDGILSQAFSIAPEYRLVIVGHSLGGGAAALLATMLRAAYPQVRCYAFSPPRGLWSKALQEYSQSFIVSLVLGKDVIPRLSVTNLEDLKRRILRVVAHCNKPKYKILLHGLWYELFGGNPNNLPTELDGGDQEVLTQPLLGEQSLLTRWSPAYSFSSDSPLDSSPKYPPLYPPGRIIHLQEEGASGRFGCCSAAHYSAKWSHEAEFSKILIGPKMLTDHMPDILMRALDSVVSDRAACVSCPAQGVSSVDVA
LANA-H2B inh: blockers of LANA interaction with H2A/H2B – biochemical, FP readout, HTS, primary screen | Protein LANA1 (Human herpesvirus 8 type P (isolate GK18)), Q9QR71 | actives 0.6% (n = 320,000) | AID 2629, 2010 | cell-free LANA-H2A/H2B peptide, fluorescence polarization | inhibition, % (test concentration not listed); in the data active = inhibition mostly above about 10%, no sharp cut-off; inactive = mostly below about 6.7%
A number is an active result; 0 = inactive; - = not tested or not shown; + = active, no number; ! = not confirmed by another sample. A selection: hits, their analogues and other compounds. The true share with any hit is near 0.79%.

SMILES	iPSC survival up	HDAC3 inhib	DAGLB inhibitor	LANA-H2B inh
CCCc1nc(SCC(=O)c2ccc(F)cc2)c2ccccc2n1	0	33	0	0
O=c1c2cnn(-c3ccccc3)c2nc(-c2ccco2)n1-c1ccccc1	0	0	0	0
COCCCNC(=O)C(=O)Nc1cc2c3c(c1)CCC(=O)N3CCC2	0	0	0	0
C=CC[C@H](CC(=O)N(CCO)Cc1ccccc1)C(=O)N[C@@H](COC(=O)[C@@H](CC=C)CC(=O)OC(C)(C)C)Cc1c[nH]c2ccccc12	0	40	0	0
CCCc1ccc(C(=O)N2CCN(c3ccccc3OCC)CC2)cc1	22.7	0	0	0
COc1ccccc1N1CCN(C(=O)c2cc3c(=O)n4cccc(C)c4nc3s2)CC1	0	0	0	26
Cc1ccc(Cl)cc1N1CCN(C(=O)C2CCN(S(C)(=O)=O)CC2)CC1	0	0	0	13
Cc1cc(-c2ccc(C)c(S(=O)(=O)Nc3cc(C)on3)c2)on1	0	0	0	0
CC(C)(C)c1[nH]nc2c1C(c1cccnc1)C(C#N)=C(N)O2 (stereo unspecified)	0	0	0	0
Clc1ccc(-c2nnc3sc(-c4ccc(Br)o4)nn23)c(Cl)c1	0	0	0	0
OC(CNCc1ccccc1)COCc1ccc(Cl)cc1 (stereo unspecified)	0	0	0	0
CCNc1nc(NCC)nc(N/N=C/c2ccc(O)c(O)c2)n1	0	0	0	0
CN(CCOC(=O)c1cccc(F)c1)Cc1ccccc1	0	0	0	11
COCCN1C=C2C(=O)C(C)(OC(=O)CCc3ccccc3)C(=O)C=C2C=C1c1ccc(C#N)cc1 (stereo unspecified)	0	0	0	101
COc1ccc(CNC(=O)c2cc(S(=O)(=O)N3CCCCC3)ccc2Cl)cc1OC	0	0	0	0
CC(Sc1ncccn1)C(=O)NC1(C#N)CCCCC1 (stereo unspecified)	0	0	0	18
Oc1c(N=Nc2ccccn2)ccc2ccccc12	0	0	40	0
Cc1cc(Cl)n2nc(C)c(-c3ccc(Cl)cc3)c2n1	21	0	0	0
N#CCCN(Cc1cccnc1)C(=S)NC(=O)c1ccccc1	0	0	0	0
CC(=O)c1cccc(NC(=O)C(C)OC(=O)c2cccc(-n3cnnn3)c2)c1 (stereo unspecified)	0	0	0	0
CC(C)(CNc1ccc(S(=O)(=O)C(F)(F)F)cc1[N+](=O)[O-])N1CCOCC1	0	0	0	27
CCCCc1ccc(N=N/C(C(=O)Nc2ccc(NC(C)=O)cc2OC)=C(/C)O)cc1	0	0	0	47.3
O=C(NCc1ccccn1)c1ccc(OC2CCN(Cc3ccccc3)CC2)cc1	0	0	0	0
O=C(CN1CCCCC1)Nc1ccc(S(=O)(=O)c2ccc(NC(=O)CN3CCCCC3)cc2)cc1	0	-	0	-
C[C@H]1CN([C@@H](C)CO)C(=O)c2cc(NC(=O)Cc3ccccc3)ccc2O[C@H]1CN(C)Cc1ccccc1	0	0	0	0
SMILES	iPSC survival up	HDAC3 inhib	DAGLB inhibitor	LANA-H2B inh
Fc1ccc(CN2C3=NCCCN3c3ccccc32)cc1	0	0	0	59
O=C(c1ccco1)N1N=C(c2ccco2)CC1c1ccc(Cl)cc1Cl (stereo unspecified)	0	0	0	+
CSc1ccc(S(=O)(=O)NC2CC2)cc1	0	0	0	0
Oc1ccc(C[C@@H]2CNCCN2CCc2cc(C(F)(F)F)cc(C(F)(F)F)c2)cc1	0	0	0	0
CCC(=O)c1ccc(OC(=O)c2cccs2)cc1	0	62.3	0	0
COC(=O)c1ccc(NC(=O)COC(=O)c2cccc3c(=O)c(C)c(-c4ccccc4)oc23)cc1	0	0	0	0
COc1ccc(N2CC(C(=O)Nc3nnc(SCC(=O)NCC4CCCO4)s3)CC2=O)cc1 (stereo unspecified)	0	0	0	34
CCN(CC)C(=O)[C@H]1CC(CC(=O)NCCC2=CCCCC2)C(=O)N2CCc3c([nH]c4ccc(OC)cc34)[C@]12C (stereo partly specified)	0	-	0	-
COc1ccc(-c2cc(C(=O)N3CCN(c4ccccc4OC)CC3)no2)cc1	0	0	0	20
CC(=O)N1CC(=O)N=C1SCC(=O)Nc1nc(C)c(-c2ccccc2)s1	0	26	0	0
COc1cccc(C(=O)Oc2cc(N)n(S(=O)(=O)c3ccc(C)cc3)n2)c1OC	0	53.4	0	0
CCOc1nc(Nc2ccccc2F)nc(OCC)n1	0	0	0	0
Cc1cc(NC(=O)NCc2ccccc2)c(=O)n(Cc2ccccc2F)c1	0	0	0	0
O=C(NCc1ccccn1)c1ccc(NS(=O)(=O)c2cccc(Cl)c2)cc1	0	0	0	38
CCn1c2ccccc2c2cc(NC(=O)c3coc(=O)c(Br)c3)ccc21	0	0	-	20
CCOC(=O)c1ccc(NC(=O)CN2C(=O)CSCC2=O)cc1	0	0	0	0
O=C(O)C(NS(=O)(=O)c1ccc(F)cc1)c1ccccc1 (stereo unspecified)	0	0	0	0
Cc1sc2ncnc(SCC(=O)N3CCCC(C(F)(F)F)C3)c2c1C (stereo unspecified)	0	0	0	0
Cc1cc2c(=O)n(Cc3ccco3)c(SCC(=O)c3ccc(Cl)s3)nc2s1	0	27	0	0
Clc1cccc(Cl)c1/C=C/c1nc2ccccc2[nH]1	0	0	0	11
COC(=O)c1ccsc1NS(=O)(=O)c1ccccc1	0	0	0	0
Cc1ccc(C(=O)Oc2cc(N)n(S(=O)(=O)c3ccc(F)cc3)n2)cc1	0	0	0	0
CC(C(=O)Nc1ccc(F)c(F)c1F)N(C)CCOc1ccccc1 (stereo unspecified)	0	0	0	10.9
Cc1ccc(/C(O)=C/c2nc3cc(C)ccc3oc2=O)cc1	0	0	-	26
Cc1ccccc1OCC(=O)NNC(=O)c1cc(S(=O)(=O)N2CCOCC2)ccc1N1CCCC1	0	0	0	0
SMILES	iPSC survival up	HDAC3 inhib	DAGLB inhibitor	LANA-H2B inh
Cc1ccc2[nH]c(CNC(=O)C3CCCCC3)cc2c1	0	0	0	0
CCN(CC)c1ccc(S(=O)(=O)N2CCCCC2)cc1NC(=O)C1CCC1	0	0	0	71
O=C(Nc1ccccc1O)c1ccc(C(=O)c2ccccc2)o1	0	48	0	0
COC(=O)CCCn1cc(CN2CC(N3CCCCC3)CS2(=O)=O)nn1 (stereo unspecified)	0	-	-	-
Cc1ccc(Cl)cc1N1CCN(C(=O)C2CCN(S(=O)(=O)c3cnc[nH]3)CC2)CC1	0	0	0	0
OC(CNCC1CCCO1)Cn1c2ccc(Cl)cc2c2cc(Cl)ccc21 (stereo unspecified)	0	0	0	0
COc1cccc(CNC(=O)COC(=O)C23CC4CC(CC(Cl)(C4)C2)C3)c1	0	0	0	0
